About 83,000 compounds went through this panel and 20% of them were active in at least one assay; those are over-represented in the sample as a whole.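 Cells were grown in 96-well plates and exposed to the test compound at a single concentration for 48 hours; results are reported as percent growth, with values below 10 considered active.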 Activity calls are given as the source filed them.
test system: A549/ATCC NSCLC; experiment: NCI-60 one-dose screen, 48 h (100 = growth as untreated, 0 = no growth, -100 = all killed); conditions: 10 µM unless noted
Description: Growth inhibition of the A549/ATCC human Non-Small Cell Lung tumor cell line is measured as a screen for anti-cancer activity. Cells are grown in 96 well plates and exposed to the test compound for 48 hours. Compounds are tested at a single concentration, which is 10^-5 M for most compounds. The reported endpoint is percent growth (GI% or GIPRCNT), where numbers from 0 - 100% represent growth inhibition, and numbers from -100% - 0 represent cell death. For example, a value of 40 represents 60% growth inhibition. A value of 0 means no net growth occurred over the course of the experiment. A value of -40 indicates 40% of cells at the beginning of the experiment died by the end of the experiment. A value of -100 means all cells are dead at the end of the experiment.
NCI-60 Human Tumor Cell Lines Screen was performed using the standard one-dose NCI protocol, which is described in more detail at https://dtp.cancer.gov/discovery_development/nci-60/default.htm.
Compounds with GIPRCNT values below 10 were considered active. Activity score was based on GIPRCNT using the following formula: […]
Score is 0 for GIPRCNT values of 100 or above, 50 for GIPRCNT values of 0, and 100 for GIPRCNT values of -100.

Row | Structure (SMILES) | growth
1 | CSc1nsc(N)n1 | 92% (inactive)
2 | C#CCSc1nnnn1-c1ccccc1 | 64% (inactive)
3 | CCOc1ccc2c(c1)c(C)cc(C)[n+]2CC | 45.4% (inactive)
4 | Cc1ccc(NCN2C(=O)c3ccccc3C2=O)c(C)n1 | 107% (inactive)
5 | CCCCCCCCCCCCCC/C=C\C(CC(=O)O)C(=O)O (stereo not given) | 103% (inactive)
6 | O=C1NC(=O)C(c2ccccc2)O1 (stereo not given) | 100% (inactive)
7 | Cc1cc(CO)c(O)c(CO)c1 | 103% (inactive)
8 | CC1CC2C3CCC4=CC(=O)CCC4(C)C3CCC2(C)C1(O)C(=O)CO (stereo not given) | 88.6% (inactive)
9 | CC(C)NC(=O)OCc1c(COC(=O)NC(C)C)c(-c2ccc(Cl)cc2)n2c1CCC2 | 66.5% (inactive)
10 | O=C1C=CC(=O)C2=C1CCCC2 | 95.8% (inactive)
11 | S=C=Nc1ccc2ccccc2c1 | 100% (inactive)
12 | Nc1c(Br)cc(O)c2c1C(=O)c1ccccc1C2=O | 96.1% (inactive)
13 | CSCC[C@@H]1C(=O)N(C)[C@H](C(C)(C)C)N1C(=O)c1ccccc1 | 101% (inactive)
14 | CC(C)N(C(=O)c1ccccc1)C(C)C | 98.8% (inactive)
15 | CCC1CCC(C)NC1 (stereo not given) | 105% (inactive)
16 | COc1ccc(/C=C\C(=O)/C=C/c2ccc(OC)cc2)cc1 | 102% (inactive)
17 | CC(C)=CCC[C@@H](C)[C@H]1CC[C@@]2(C)C3=C(CC[C@]12C)[C@@]1(C)CC[C@H](O)C(C)(C)[C@@H]1CC3 | 97.7% (inactive)
18 | COC1CC(OC(=O)c2ccc([N+](=O)[O-])cc2)C(COC(=O)c2ccc([N+](=O)[O-])cc2)O1 (stereo not given) | 103% (inactive)
19 | O=[n+]1ccn([O-])c2ccccc21 | 113% (inactive)
20 | O=CNCCc1ccccc1 | 96.8% (inactive)

Row | Structure (SMILES) | growth
21 | CC(=O)c1cccc(N(C)S(=O)(=O)c2ccc(C)cc2)c1 | 95.9% (inactive)
22 | N#C/C(=C\c1ccc2c(c1)OCO2)c1ccccc1 | 71.9% (inactive)
23 | CN1CCCN(C(c2ccccc2)c2ccc(Br)cc2)CC1 (stereo not given) | 87.7% (inactive)
24 | CN(CCCN(C)CCC1CCCCC1)CCC1CCCCC1 | 83.7% (inactive)
25 | Cc1ccc(S(N)(=O)=O)cc1Cl | 92.9% (inactive)
26 | Cc1ccc(C)c(CN(C)C)c1O | 106% (inactive)
27 | CC(C)(CC(=O)O)CC(=O)O | 101% (inactive)
28 | Cc1cc(Nc2ccc3c(c2)OCO3)c2cc3c(cc2n1)OCO3 | 46.3% (inactive)
29 | O=C(O)c1ccc(OCc2ccccc2)cc1 | 94.5% (inactive)
30 | Nc1cc2c(cc1Cl)C(=O)c1ccccc1C2=O | 27.2% (inactive)
31 | NNc1ncnc2nc[nH]c12 | 31.5% (inactive)
32 | CCOC(=O)C(COS(C)(=O)=O)(COS(C)(=O)=O)C(=O)OCC | 105% (inactive)
33 | O=c1nc(Nc2cccc(Cl)c2)oc2cc(Cl)oc(=O)c12 | 101% (inactive)
34 | COC1=C(OC)C(=O)C(SC/C=C(\C)CCCC(C)CCCC(C)CCCC(C)C)=CC1=O (stereo not given) | 17.8% (inactive)
35 | S=c1nc(-c2ccccn2)c(-c2ccccn2)n[nH]1 | 105% (inactive)
36 | Cc1onc(-c2ccccc2Cl)c1C(=O)Cl | 96.9% (inactive)
37 | c1ccc2c(NCCCN3CCN(CCCNc4c5ccccc5nc5ccccc45)CC3)c3ccccc3nc2c1 | -24.8% [100 µM] (active)
38 | N#Cc1ccc(OC(=O)Nc2c(Cl)cc(Cl)cc2Cl)cc1 | 96.3% (inactive)
39 | NC(=O)c1cc2c3ccccc3ccn2c1-c1ccccc1 | 22.8% (inactive)
40 | Cc1cccc2ccccc12 | 96.9% (inactive)
